Among the data in PubChem BioAssay (NCATS) are Potency values, retold here.

Assay [1] in a line: qHTS of pediatric cancer cell lines to identify multiple opportunities for drug repurposing: Primary screen for RD cells (AID 1347104). Note: nearly all actives have a fitted effect of over 55% in size. Note: potency is the fitted concentration of half-maximal effect. In short, it runs like this: (§1)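 Phenotypic viability qHTS, 48 h compound exposure, CellTiter-Glo luminescence read-out; multi-concentration dosing so that potency and efficacy derive directly from the primary screen's curves.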
A general note: Quantitative high-throughput screening tests each substance at several concentrations.

Assay [2] is described as follows: qHTS of pediatric cancer cell lines to identify multiple opportunities for drug repurposing: Primary screen for MG 63 (6-TG R) cells (AID 1347105). Note: nearly all actives have a fitted effect of over 50% in size. Note: potency is the fitted concentration of half-maximal effect. In short, it runs like this: as §1
Assay [3] in a line: qHTS of pediatric cancer cell lines to identify multiple opportunities for drug repurposing: Primary screen for control Hh wild type fibroblast cells (AID 1347106). Note: nearly all actives have a fitted effect of over 55% in size. Note: potency is the fitted concentration of half-maximal effect. In short, it runs like this:
(§2)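 Cells (500-1,000/well) in growth media were settled 5 h at 37 degrees C, then given compounds for 48 h. Viability was read as CellTiter-Glo luminescence. Primary runs used MIPE at 11 points (0.78 nM-46 µM) and NPC at 8 points (0.59 nM-46 µM); follow-ups used 11 points.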

A short description of assay [4]: qHTS of pediatric cancer cell lines to identify multiple opportunities for drug repurposing: Primary screen for Rh30 cells (AID 1347107). Note: series mostly up to about 46 µM; nearly all actives have a fitted effect of over 75% in size. The method in brief:
as §2

The nature of assay [5]: qHTS of pediatric cancer cell lines to identify multiple opportunities for drug repurposing: Primary screen for Rh41 cells (AID 1347108). Note: nearly all actives have a fitted effect of over 70% in size. Note: potency is the fitted concentration of half-maximal effect. The method in brief:
as §1

The nature of assay [6]: qHTS of pediatric cancer cell lines to identify multiple opportunities for drug repurposing: Primary screen for OHS-50 cells (AID 1347103). Note: nearly all actives have a fitted effect of over 40% in size. Note: potency is the fitted concentration of half-maximal effect. In short, it runs like this: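 Cells (500-1,000/well) rested 5 h, then received compounds for 48 h; metabolically active cells were measured by CellTiter-Glo luminescence. Final concentrations spanned up to 46 µM (MIPE, 11-point) or 0.59 nM-46 µM (NPC, 8-point) in primary screens, 11-point in follow-ups.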

Assay [7] in a line: qHTS of pediatric cancer cell lines to identify multiple opportunities for drug repurposing: Confirmatory screen for SK-N-MC cells (AID 1347111).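 Note: potency is the fitted concentration of half-maximal effect; cells exposed to compound for 48 h before the readout; nearly all actives have a fitted effect of over 70% in size.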 The note with it: SK-N-MC cell viability. The text has this:
(§3) Drug repurposing or repositioning has been offered as a strategy for drug development in oncology programs. This approach has special potential for childhood cancers and other rare or orphan diseases, where the expected return on new drug development has been a disincentive to pharmaceuticals.
(§4) In this project we exploit the poly-pharmacology of drugs to discover new indications via phenotypic screening of a panel of 19 well-characterized cell lines derived from solid tumors seen in children and adolescents. The goal is to identify approved drugs with previously unrecognized anticancer properties that has the potential to reveal new mechanisms and biological processes involved in carcinogenesis or drug resistance. We employed a titration-based paradigm (quantitative high-throughput screening or qHTS), where all compounds were tested at multiple concentrations for their effect on cell viability. Concentration-response curves (CRCs) were derived directly from the primary screen, and both potency and efficacy values were used to identify compounds with robust bioactivity profiles. We screened the NIH Chemical Genomics Center (NCGC) Pharmaceutical Collection (NPC) and Mechanism Interrogation Plate (MIPE) small molecule collections of approved and investigational compounds against these cell lines; and measured metabolically active cells after 48 hours of compound treatment as a proxy for cell viability.
(§5) Assay Submitter: Nathalia J. Martinez, National Center for Advancing Translational Sciences, National Institutes of Health, Rockville, MD, USA; email: natalia.martinez@nih.gov
(§6) [1] Shen, M et al. Quantitative high-throughput phenotypic screening of pediatric cancer cell lines identifies multiple opportunities for drug repurposing. Oncotarget 2017 Dec 19;9(4):4758-4772. PMID 29435139.
(§7) The cells were obtained from University of North Carolina (UNC), Pediatric Preclinical Testing Program (PPT), and Coriell Institute (CI).
(§8) qHTS cell viability assay:
(§9) Cells were assayed in growth media at a density of 500-1,000 cells/well. Five microliters of cells were dispensed into 1,536-well, white, solid-bottom, TC-treated plates (Greiner Bio One) using a multidrop dispenser and incubated at 37 degrees C, 5% CO2, under a humidified atmosphere for 5 hours. Twenty-three nanoliters of compounds and controls (neutral control DMSO or positive control bortezomib at final concentration of 2.3 µM) were subsequently transferred by Kalypsys pintool. For primary screens, the MIPE collection was tested at 11-point dilutions (final concentrations range from 0.78 nM to 46 µM) and the NPC collection at 8-point dilutions (final concentrations range from 0.59nM to 46 µM). Compounds tested in follow-up screens were assayed at 11-point dilutions. Cells were incubated for 48 hours, followed by addition of 3 uL of CellTiter-Glo (Promega). After a 15 min incubation at room temperature, samples were analyzed for luminescence intensity using a ViewLux High-throughput CCD imager equipped with clear filters.

Assay [8] can be described thus: qHTS of pediatric cancer cell lines to identify multiple opportunities for drug repurposing: Confirmatory screen for BT-12 cells (AID 1347112). Note: nearly all actives have a fitted effect of over 55% in size. Note: potency is the fitted concentration of half-maximal effect.
Excerpt: as §3, §4, §5, §6, §7, §8
as §9, with “0.59 nM” for “0.59nM”, “µL” for “uL”

Assay [9] can be described thus: qHTS of pediatric cancer cell lines to identify multiple opportunities for drug repurposing: Confirmatory screen for NB1643 cells (AID 1347109). Note: nearly all actives have a fitted effect of over 45% in size. Note: potency is the fitted concentration of half-maximal effect. In short, it runs like this:
as §2

A short description of assay [10]: qHTS of pediatric cancer cell lines to identify multiple opportunities for drug repurposing: Confirmatory screen for LAN-5 cells (AID 1347113). Note: nearly all actives have a fitted effect of over 65% in size. Note: potency is the fitted concentration of half-maximal effect. In short, it runs like this:
as §2

Inconclusive results are not listed. Unmarked numbers belong to inactive results. Calls of active or inactive are those of the source. Calls come from the whole dose curve; as a rule, active = well fitted curve in the direction sought with a large enough effect; inconclusive = small, poorly fitted or top-dose-only effect, or another doubt; inactive = no such curve, though single readings can be large; an effect the other way counts as inactive or inconclusive.

For the compound `COc1ccc(-c2cc(=S)ss2)cc1`, the Potency result in assay [1], in assay [2], in assay [3], in assay [4] and in [5] was “inactive” each time.
Turning to `NC(=O)C(c1ccccc1)(c1ccccc1)[C@@H]1CCN(CCc2ccc3c(c2)CCO3)C1`, the Potency result in assay [1], in assay [2], in assay [3], in [4] and in assay [5] was “inactive” in each case.
Take `O=c1[nH]c2ccccc2n1CCCN1CCN(C(c2ccccc2)c2ccccc2)CC1`: the Potency in assay [6] was 15.5 µM (active). For the same compound, the Potency result in assay [2], in assay [3] and in assay [4] was “inactive” in each case.
Consider `CN1CCN(c2cc3c(nn2)Oc2ccccc2N3C)CC1`, for which the Potency entry in [1], in [2], in [3], in assay [4] and in assay [5] was “inactive” throughout.
In the case of `CC(N)C(=O)OC(C)(C)Cc1ccc(Cl)cc1` (stereo unspecified), the Potency entry in assay [1], in [2], in assay [3], in [4] and in assay [5] was “inactive” in each case.
As for `O=c1cc(-c2ccccc2)oc2ccccc12`, the Potency entry in [1], in [2], in [3] and in [5] was “inactive” in each case.
With `CCCOC(=O)c1ccc(O)cc1`, the Potency entry in assay [1], in assay [2], in assay [3], in assay [4] and in assay [5] was “inactive” each time.
On to `Cc1c(Nc2ncccc2C(=O)O)cccc1C(F)(F)F`, for which the Potency result in assay [6], in assay [1], in assay [3], in assay [4] and in [5] was “inactive” in each case.
For `COc1cccc2c1C(=O)c1c(O)c3c(c(O)c1C2=O)C[C@@](O)(C(=O)CO)C[C@@H]3O[C@H]1C[C@H](N)[C@H](O[C@@H]2CCCCO2)[C@H](C)O1`, the Potency in [6] is 0.777 µM (active); in [1] it was 8.41 µM (active); in [2], 0.841 µM (active); in [5], 8.41 µM (active); in [7], 1.65 µM (active); in assay [8], 13.1 µM (active).
With `O=Cc1ccc(O)c(O)c1O`, the Potency result in assay [6], in assay [2], in assay [3], in [4] and in [5] was “inactive” throughout.
For `C#CC1(O)CC[C@H]2[C@@H]3CCC4=CCCC[C@@H]4[C@H]3CC[C@@]21C` (stereo partly specified), the Potency result in assay [1], in [3], in assay [4] and in assay [5] was “inactive” each time. In addition, the Potency in assay [2] was 21.1 µM (active).
Take `Clc1ccccc1-c1nc(-c2ccncc2)no1`: the Potency entry in assay [1], in [2], in assay [3], in assay [4] and in assay [5] was “inactive” throughout.
In the case of `CCCSc1ccc2nc(NC(=O)OC)[nH]c2c1`, the Potency is 0.872 µM (active) in [6]; 0.668 µM (active) in assay [2]; 2 µM (active) in [9]; 1.58 µM (active) in assay [7]; 25.1 µM (active) in [8]; 8.91 µM (active) in assay [10]. For the same compound, the Potency entry in assay [3] and in assay [4] was “inactive” each time.
Take `C#C[C@]1(O)CC[C@H]2[C@@H]3CCc4cc(O)ccc4[C@H]3CC[C@@]21C`: in [6], the Potency was 24.6 µM (active). Moreover, the Potency result in assay [2], in assay [3] and in assay [4] was “inactive” in each case.
For the compound `Cc1c(C(=O)O)c(O)cc2c1C(=O)c1c(O)c([C@@H]3O[C@H](CO)[C@@H](O)[C@H](O)[C@H]3O)c(O)c(O)c1C2=O`, the Potency result in [1] and in assay [4] was “inactive” throughout.
In the case of `O=C(CS)Nc1ccccc1`, the Potency entry in assay [6], in assay [2] and in assay [4] was “inactive” each time. The Potency is 16.8 µM (active) in assay [3] and 21.1 µM (active) in [5].
Take `CCCC(=O)OC[C@@H](OC(=O)CCC)[C@@H](OC(=O)CCC)[C@H](Cn1c2nc(=O)[nH]c(=O)c-2nc2cc(C)c(C)cc21)OC(=O)CCC`: the Potency entry in [2], in assay [3] and in assay [4] was “inactive” each time.
Take `Cc1cc(O)c2ccccc2c1O`: the Potency in assay [2] is 26.6 µM (active). Besides, the Potency entry in assay [3] is “inactive”.
Regarding `COC(=O)C1=C(C)NC(C)=C(C(=O)OCC(C)C)C1c1ccccc1[N+](=O)[O-]` (stereo unspecified), the Potency in assay [6] is 24.6 µM (active). For the same compound, the Potency result in assay [2], in assay [3] and in assay [4] was “inactive” each time.
Take `COC(=O)Nc1nc2ccc(C(=O)C3CC3)cc2[nH]1`: the Potency in assay [6] was 1.1 µM (active); in [7], 1.04 µM (active); in assay [8], 16.5 µM (active). Besides, the Potency result in assay [3] and in assay [4] was “inactive” throughout.
As to `Nc1ccc([N+](=O)[O-])cc1O`, the Potency result in assay [4], in assay [5], in [9], in [8] and in assay [10] was “inactive” throughout.
Regarding `O=C1CN(/N=C/c2ccc([N+](=O)[O-])o2)C(=O)N1`, the Potency entry in assay [6], in assay [1], in [3] and in [4] was “inactive” in each case.
Regarding `CCCCCCOc1ccccc1C(N)=O`, the Potency entry in [1], in assay [2], in assay [3], in [4] and in [5] was “inactive” throughout.
In the case of `c1ccc(CCNc2nc(-c3ccccc3)cs2)cc1`, the Potency entry in [2], in assay [3], in [4] and in assay [5] was “inactive” throughout.
`S=c1[nH]c2ccccc2s1`: the Potency entry in [6], in [2], in assay [3], in [4] and in assay [5] was “inactive” each time.
`COC(=O)C1=C(C)NC(C)=C(C(=O)OCC(C)=O)C1c1ccccc1[N+](=O)[O-]` (stereo unspecified): the Potency result in [4] and in [5] was “inactive” each time.
Turning to `COc1cc(NC(C)CCCN)c2ncccc2c1` (stereo unspecified), the Potency in assay [6] was 24.6 µM (active). The Potency result in [2], in [3] and in assay [4] was “inactive” in each case.
